# Measurements published in PubChem BioAssay (NCATS).
# Inconclusive results are not listed. Where a call stands in place of a potency, no number is given. Calls of active or inactive are those of the source. Calls come from the whole dose curve; as a rule, active = well fitted cell-killing curve with a large enough effect; inconclusive = small, poorly fitted or top-dose-only effect, or effect the other way; inactive = no such curve, though single readings can be large or run the other way.
# Columns and labels:
# [1] = Quantitative High-Throughput drug screen in 47 multiple myeloma cell lines against the NCATS MIPE library collection: KMS11_JCRBsus cell viability assay (AID 1919873); details: KMS11 myeloma viability, CellTiter-Glo ATP luminescence, 48 h; series mostly up to 45.8 µM; note: nearly all actives have a fitted effect of over 50% in size
# Outline: (§1)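 Myeloma cells (500/well) treated with MIPE 4.0 compounds for 48 h at 37 °C, 5% CO2. Viability read as ATP via CellTiter-Glo luminescence after 5 min at RT; DMSO-only wells = 100%, media-only = 0% viability.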
# [2] = Quantitative High-Throughput drug screen in 47 multiple myeloma cell lines against the NCATS MIPE library collection: OPM2_DSMZ cell viability assay (AID 1919872); details: OPM2 myeloma viability, CellTiter-Glo ATP luminescence, 48 h; series mostly up to 45.8 µM; note: nearly all actives have a fitted effect of over 30% in size
# Outline: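 We plated 500 myeloma cells per well, pinned in MIPE 4.0 compounds, and incubated for 48 hours at 37C. ATP was then quantified with CellTiter-Glo, with DMSO and media-only wells defining 100% and 0%.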
# [3] = Quantitative High-Throughput drug screen in 47 multiple myeloma cell lines against the NCATS MIPE library collection: KMS28BM_JCRB cell viability assay (AID 1919874); details: CellTiter-Glo ATP, 48 h; series mostly up to 45.8 µM; note: nearly all actives have a fitted effect of over 35% in size
# Outline: as §1
# Potency is the fitted concentration of half-maximal effect.
Compound,Potency [1],Potency [2],Potency [3]
CC[C@H](Nc1ncnc2nc[nH]c12)c1nc2cccc(F)c2c(=O)n1-c1ccccc1,18.7 µM (active),,
CC[C@@H](C)[C@H](NC(=O)[C@H](CC1CCCCC1)NC(=O)c1ccno1)C(=O)N1CCC2(CCc3ccccc32)CC1,,11.8 µM (active),inactive
O=C1[C@H](Cc2ccc(O)cc2)N2C(=O)CCN(C(=O)NCc3ccccc3)[C@H]2CN1Cc1cccc2ccccc12,1.66 µM (active),,
CCCS(=O)(=O)Nc1ccc(F)c(C(=O)c2c[nH]c3ncc(Cl)cc23)c1F,26.4 µM (active),inactive,
CCc1ccc(CCOc2ccc(CC3SC(=O)NC3=O)cc2)nc1 (stereo unspecified),inactive,inactive,inactive
c1ccc([C@H]2CN3CCSC3=N2)cc1,inactive,inactive,inactive
CCn1c(-c2nonc2N)nc2c(C#CC(C)(C)O)ncc(OC[C@H]3CCCNC3)c21,2.96 µM (active),,0.372 µM (active)
COc1ccc(-c2ccc3c(N4CCOC[C@H]4C)nc(N4CCOC[C@H]4C)nc3n2)cc1CO,,0.0209 µM (active),0.0083 µM (active)
